Several values for one entry are separate records, joined by “and”; a condition that tells them apart may be missing. Identical values can stand only once. Records with an inconclusive call do not appear. Some compounds were tested as several samples or in several runs, with calls that do not always agree. Activity calls are given as the source filed them. How the source made its calls: active means hit-call score of the fitted dose curve at least 0.9, where 1 is the maximum; inconclusive means response in the unintended direction; inactive means score below 0.9.

Chain of GAL4 Transcription Factor (Internal Marker), GAL4 (gene 855828) (P04386 whole entry, looked up, the tested form may be a part): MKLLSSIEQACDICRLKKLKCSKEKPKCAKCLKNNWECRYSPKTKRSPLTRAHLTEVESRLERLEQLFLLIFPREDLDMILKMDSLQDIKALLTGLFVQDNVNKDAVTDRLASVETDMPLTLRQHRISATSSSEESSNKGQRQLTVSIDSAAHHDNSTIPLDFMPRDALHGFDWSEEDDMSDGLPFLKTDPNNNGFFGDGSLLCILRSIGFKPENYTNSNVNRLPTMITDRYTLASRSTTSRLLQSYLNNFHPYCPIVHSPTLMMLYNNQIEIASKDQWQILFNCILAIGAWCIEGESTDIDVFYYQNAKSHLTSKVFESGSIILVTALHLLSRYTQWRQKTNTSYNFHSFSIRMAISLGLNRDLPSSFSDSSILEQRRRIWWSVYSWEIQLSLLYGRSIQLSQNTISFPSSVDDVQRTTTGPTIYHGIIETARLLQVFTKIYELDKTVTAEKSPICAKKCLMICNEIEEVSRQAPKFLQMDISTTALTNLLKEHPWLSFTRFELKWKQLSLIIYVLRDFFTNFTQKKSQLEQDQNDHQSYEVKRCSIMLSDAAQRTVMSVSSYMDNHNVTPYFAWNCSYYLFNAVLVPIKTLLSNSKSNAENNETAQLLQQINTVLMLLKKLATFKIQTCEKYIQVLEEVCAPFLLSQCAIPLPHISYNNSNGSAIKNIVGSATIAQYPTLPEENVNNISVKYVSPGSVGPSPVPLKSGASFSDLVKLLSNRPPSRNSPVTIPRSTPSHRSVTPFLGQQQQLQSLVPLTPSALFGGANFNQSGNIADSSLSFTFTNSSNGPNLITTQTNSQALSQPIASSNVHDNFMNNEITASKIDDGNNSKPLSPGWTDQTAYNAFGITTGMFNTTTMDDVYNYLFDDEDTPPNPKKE
Chain of chicken Estrogen Receptor (ERa), ESR1 (gene 396099) (P06212 whole entry, looked up, the tested form may be a part): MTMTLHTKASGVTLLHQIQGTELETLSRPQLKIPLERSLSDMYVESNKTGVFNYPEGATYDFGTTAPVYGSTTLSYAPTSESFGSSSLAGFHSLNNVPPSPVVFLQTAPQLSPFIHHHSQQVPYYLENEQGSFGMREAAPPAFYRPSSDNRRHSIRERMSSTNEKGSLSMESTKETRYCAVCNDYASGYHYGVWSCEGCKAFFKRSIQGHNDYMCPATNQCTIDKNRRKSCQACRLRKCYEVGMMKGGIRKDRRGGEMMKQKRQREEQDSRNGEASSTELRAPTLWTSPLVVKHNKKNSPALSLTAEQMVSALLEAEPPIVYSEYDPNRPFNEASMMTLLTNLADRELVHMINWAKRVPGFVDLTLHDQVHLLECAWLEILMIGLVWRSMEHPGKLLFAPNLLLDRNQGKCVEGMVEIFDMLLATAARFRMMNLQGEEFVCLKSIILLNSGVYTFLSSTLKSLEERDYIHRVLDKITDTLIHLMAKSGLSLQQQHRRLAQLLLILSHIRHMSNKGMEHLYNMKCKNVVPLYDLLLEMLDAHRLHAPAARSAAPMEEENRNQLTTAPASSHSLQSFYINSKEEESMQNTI
Chain of zebrafish Estrogen Receptor (ER1), esr1 (gene 259252) (P57717 whole entry, looked up, the tested form may be a part): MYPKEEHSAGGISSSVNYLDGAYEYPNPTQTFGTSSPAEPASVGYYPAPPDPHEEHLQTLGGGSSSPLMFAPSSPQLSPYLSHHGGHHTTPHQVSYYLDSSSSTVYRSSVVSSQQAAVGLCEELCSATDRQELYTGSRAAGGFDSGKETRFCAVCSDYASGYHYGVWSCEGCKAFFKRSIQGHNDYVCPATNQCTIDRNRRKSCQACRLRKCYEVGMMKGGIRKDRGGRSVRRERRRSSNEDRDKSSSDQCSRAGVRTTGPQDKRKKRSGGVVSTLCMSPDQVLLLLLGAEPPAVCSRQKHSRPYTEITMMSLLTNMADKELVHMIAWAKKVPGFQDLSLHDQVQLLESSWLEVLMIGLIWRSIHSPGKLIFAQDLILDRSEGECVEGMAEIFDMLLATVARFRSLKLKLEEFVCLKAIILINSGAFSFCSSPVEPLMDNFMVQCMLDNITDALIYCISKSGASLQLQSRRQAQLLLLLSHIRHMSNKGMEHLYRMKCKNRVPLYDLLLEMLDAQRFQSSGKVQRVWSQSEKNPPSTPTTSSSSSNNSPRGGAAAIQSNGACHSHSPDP

One assay deals with GAL4 Transcription Factor (Internal Marker), GAL4 (gene 855828) (UniProt P04386). The assay is described as follows: ATG_GAL4_XSP2: Attagene TRANS-FACTORIAL Multi-Species (XSP2) HepG2 Assay for GAL4 Transcription Factor (Internal Marker) (AID 2283814).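 Further: GAL4 reporter mRNA background control in MRTU transfected cells not a receptor target.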 The procedure, abridged:
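Background-control readout: gain-of-signal fitted against DMSO. After 24 h exposure of transfected HepG2 (MRTU, GAL4-UAS reporters; 3 nM 6-alpha-fluorotestosterone, 1.5 nM norgestrel present), transcripts quantified by RT-PCR and capillary electrophoresis fluorescence.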
Turning to `CCC(=C(c1ccc(O)cc1)c1ccc(OCCN(C)C)cc1)c1ccccc1`, the molecule was classed as inactive.

For the molecule `CCCOC(=O)c1ccc(O)cc1`, the outcome was inactive.

As to `c1ccc2c(c1)ccc1ccccc12`, the molecule was classed as inactive.

`Oc1cc2ccccc2c2ccccc12`: the molecule was classed as inactive.

The subject of another assay is turtle Androgen Receptor (AR), gene 101947425. The assay is described as follows: ATG_trAR_XSP2: Attagene TRANS-FACTORIAL Multi-Species (XSP2) HepG2 Assay for turtle Androgen Receptor (AR) (AID 2283815).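 On AC50: potency for gain of reporter signal meaning activation above DMSO baseline.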 Summed up: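 Reporter transcripts were quantified via RT-PCR and capillary electrophoresis and fitted upward against DMSO. Transiently transfected human HepG2 cells carrying NR-Gal4 chimeras were exposed 24 h, with 3 nM 6-alpha-fluorotestosterone plus 1.5 nM norgestrel added.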
In the case of `O=C(O)Cc1cc(I)c(Oc2cc(I)c(O)c(I)c2)c(I)c1`, the molecule was called inactive.

Consider `C#C[C@]1(O)CC[C@H]2[C@@H]3CCC4=CC(=O)CC[C@@H]4[C@H]3CC[C@@]21C`, for which the AC50 (in general, the concentration giving half of the maximal activity seen) is 180000 nM (active).

On to `CCCOC(=O)c1ccc(O)cc1`, for which the molecule was called inactive.

Turning to `O=c1c(-c2ccc(O)cc2)coc2cc(O)ccc12`, the AC50 was 2320 nM (active) and the outcome was inactive.

The next assay concerns the target zebrafish Estrogen Receptor (ER1), esr1 (gene 259252) (UniProt P57717). The assay is described as follows: ATG_zfER1_XSP2: Attagene TRANS-FACTORIAL Multi-Species (XSP2) HepG2 Assay for zebrafish Estrogen Receptor (ER1) (AID 2283816). Summed up: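 After 24 h compound exposure, RNA from transfected HepG2 cells was reverse-transcribed and reporter transcripts resolved by capillary electrophoresis. The TRANS format reads exogenous zebrafish ER1-Gal4 chimera activity on GAL4-UAS elements; gain of signal against DMSO.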
Consider `CCC(C)(C)C1CCC(O)CC1` (configuration not stated), for which the result was inactive.

For `O=C(O)Cc1cc(I)c(Oc2cc(I)c(O)c(I)c2)c(I)c1`, the outcome was inactive.

Consider `CCC(=C(c1ccc(O)cc1)c1ccc(OCCN(C)C)cc1)c1ccccc1`, for which the result was inactive.

As for `C#C[C@]1(O)CC[C@H]2[C@@H]3CCC4=CC(=O)CC[C@@H]4[C@H]3CC[C@@]21C`, the AC50 was 1.65 µM (active).

For the molecule `CCCOC(=O)c1ccc(O)cc1`, the AC50 is 11.1 µM (active) and the outcome was inactive.

Turning to `CC[C@H](c1ccc(O)cc1)[C@@H](CC)c1ccc(O)cc1`, the AC50 was 0.000411 µM (active).

For `Oc1cc2ccccc2c2ccccc12`, the molecule was classed as inactive.

With `O=c1c(-c2ccc(O)cc2)coc2cc(O)ccc12`, the AC50 is 6.22 µM (active) and 2.67 µM (active).

The next assay addresses chicken Estrogen Receptor (ERa), ESR1 (gene 396099) (UniProt P06212). The assay is described as follows: ATG_chERa_XSP2: Attagene TRANS-FACTORIAL Multi-Species (XSP2) HepG2 Assay for chicken Estrogen Receptor (ERa) (AID 2283817).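 Further: actives raise reporter signal above DMSO so AC50 reflects ER activation.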 Summed up: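 Exogenous chicken ERa-Gal4 chimera activity was assessed in transfected human liver HepG2 cells after 24 h of treatment. Induced reporter mRNA was quantified fluorescently by capillary electrophoresis, with DMSO as baseline.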
With `CCC(C)(C)C1CCC(O)CC1` (configuration not stated), the result was inactive.

Take `C#C[C@]1(O)CC[C@H]2[C@@H]3CCC4=CC(=O)CC[C@@H]4[C@H]3CC[C@@]21C`: the AC50 was 76.6 nM (active).

Regarding `CCCOC(=O)c1ccc(O)cc1`, the AC50 was 27.8 µM (active) and 9.35 µM (active).

Regarding `CC[C@H](c1ccc(O)cc1)[C@@H](CC)c1ccc(O)cc1`, the AC50 was 0.0247 nM (active).

Take `c1ccc2c(c1)ccc1ccccc12`: the outcome was inactive.

For the molecule `O=c1c(-c2ccc(O)cc2)coc2cc(O)ccc12`, the AC50 is 1.49 µM (active) and 369 nM (active).

Another assay concerns zebrafish Estrogen Receptor (ER2a), gene 317734. The assay is described as follows: ATG_zfER2a_XSP2: Attagene TRANS-FACTORIAL Multi-Species (XSP2) HepG2 Assay for zebrafish Estrogen Receptor (ER2a) (AID 2283818).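 Further: hits raise reporter mRNA so AC50 reflects activation of zebrafish ER2a.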 The protocol: ATG_XSP2_multi-species_TRANS is a cell-based, multiplexed assay created by modifying the existing Attagene TRANS-FACTORIAL system to include a panel of nuclear receptors from some or all the following species: human (Homo sapiens), mouse (Mus musculus), frog (Xenopus laevis), zebrafish (Danio rerio), chicken (Gallus gallus), and turtle (Chrysemys picta). The ECOTOX-FACTORIAL format uses HepG2, a human liver cell line, with measurements taken at 24 hours after chemical dosing in a 24-well plate. Xsp2 included 3 nM 6-alpha-fluorotestosterone and 1.5 nM norgestrel to stimulate the androgen receptor.ATG_zfER2a_XSP2 is one of 29 assay components measured or calculated from the ATG_XSP2_multi-species_TRANS assay. It is designed to make measurements of mRNA induction, a form of inducible reporter, as detected with fluorescence intensity signals by Reverse transcription polymerase chain reaction (RT-PCR) and Capillary electrophoresis technology.The assay endpoint ATG_zfER2a_XSP2 was analyzed in the positive analysis fitting direction relative to DMSO as the negative control and baseline of activity. Using a type of inducible reporter, measures of mRNA for gain-of-signal activity can be used to understand the reporter gene at the transcription factor-level as they relate to the gene ER. Furthermore, this assay endpoint can be referred to as a primary readout, because this assay has produced multiple assay endpoints where this one serves a reporter gene function. To generalize the intended target to other relatable targets, this assay endpoint is annotated to the nuclear receptor intended target family, where the subfamily is steroidal.
Human liver HepG2 cells are transiently transfected with multiple reporter transcription units (MRTUs) in 6-well plates using FuGene 6 reagent (Roche; 3 ml FuGene/1 mg DNA). The MRTU constructs are regulated by a cis-regulating element (promoter). […] A major difference between the CIS and TRANS system is that in CIS activities of endogenous TFs are measured, whereas the TRANS assay evaluates changes in activities of exogenous, chimeric NR-Gal4 proteins. […] At the end of 24 hour incubation, total RNA was isolated using TriZol reagent (Invitrogen). The isolated RNA is then reverse-transcribed using oligo(dT) primer and Mo-MLV reverse transcriptase (Invitrogen) with DNAse I (Ambion) treatment for 30 min. The one-tenth of the produced cDNA was amplified by PCR using Taq DNA polymerase (Invitrogen) and two reporter sequence-specific primers. The PCR products were fluorescently labeled by primer extension with 6-arboxyfluorescein (6-FAM) 5'-labeled reporter sequence-specific primer (2 min at 95 C, 20 s at 68 C and 10 min at 72 C) and these products were digested with 5U of HpaI (New England Biolabs) for 2h at 37 C. The fragments were purified using Qiaquick PCR columns (Qiagen), analyzed on an ABI 3130xL genetic analyzer (Applied Biosystems) with peak positions identified by using a set of X-rhodamine (ROX)-labeled MapMarker1000 molecular weight standards (BioVentures). The raw capillary electrophoresis data was processed using Attagraph software (Attagene).
In the case of `CCC(C)(C)C1CCC(O)CC1` (configuration not stated), the result was inactive.

With `O=C(O)Cc1cc(I)c(Oc2cc(I)c(O)c(I)c2)c(I)c1`, the outcome was inactive.

On to `C#C[C@]1(O)CC[C@H]2[C@@H]3CCC4=CC(=O)CC[C@@H]4[C@H]3CC[C@@]21C`, for which the AC50 was 83.4 nM (active).

`CCCOC(=O)c1ccc(O)cc1`: the AC50 is 51 µM (active) and 3.49 µM (active).

As to `CC[C@H](c1ccc(O)cc1)[C@@H](CC)c1ccc(O)cc1`, the AC50 was 0.124 nM (active).

As for `c1ccc2c(c1)ccc1ccccc12`, the outcome was inactive.

`Oc1cc2ccccc2c2ccccc12`: the call was inactive.

Regarding `O=c1c(-c2ccc(O)cc2)coc2cc(O)ccc12`, the AC50 is 385 nM (active) and 164 nM (active).

These data come from PubChem BioAssay (EPA / NIEHS).
